# Compound activity (PubChem)
# Most compounds without a hit are left out; they make up all but 7.5% or so of the library.
# FLuc counter = counter-screen for miR-21 project: firefly luciferase inhibitors or activators; P08659; purified FLuc, Km substrates, luminescence inhibition; Potency, µM (series often up to 57.5 µM), for inactives: at the top dose activity change, negative = inhibition, usual class: inhibitors; 360,000 compounds, 6.9% hits; AID 588342;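 note: plate controls were vehicle for no effect and reference inhibitor for full effect; nearly all actives have a fitted effect of over 55% in size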
# Target sequence (P08659 whole entry, looked up): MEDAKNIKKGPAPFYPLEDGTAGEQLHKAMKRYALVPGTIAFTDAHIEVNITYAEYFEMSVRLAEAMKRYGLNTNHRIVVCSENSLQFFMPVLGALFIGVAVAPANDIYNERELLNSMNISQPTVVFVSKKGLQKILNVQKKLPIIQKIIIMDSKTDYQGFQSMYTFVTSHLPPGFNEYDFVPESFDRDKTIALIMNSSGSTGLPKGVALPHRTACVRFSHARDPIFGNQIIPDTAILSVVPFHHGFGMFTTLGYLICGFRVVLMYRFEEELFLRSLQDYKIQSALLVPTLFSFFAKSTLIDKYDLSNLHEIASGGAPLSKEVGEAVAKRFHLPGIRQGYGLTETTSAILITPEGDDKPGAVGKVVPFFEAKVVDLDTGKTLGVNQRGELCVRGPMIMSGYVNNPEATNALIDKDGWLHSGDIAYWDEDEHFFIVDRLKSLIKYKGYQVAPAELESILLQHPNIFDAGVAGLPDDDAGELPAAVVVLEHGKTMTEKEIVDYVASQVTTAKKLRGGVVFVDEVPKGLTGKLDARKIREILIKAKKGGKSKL
#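 Purified P. pyralis luciferase (10nM final) with 10uM D-luciferin and 10uM ATP (Km levels) in 50mM Tris acetate pH 7.5, 10mM Mg acetate, 0.01% Tween-20, 0.05% BSA; qHTS 6-point titration, ~60 µM downward; luminescence read.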
# ELG1 genotoxic = inducers of genotoxicity in HEK293T ELG1-luciferase cells. HEK293T ELG1-luciferase reporter, luminescence, 16 h. AID 504466. Potency, µM (titrated, usually from 46 µM), without a hit: at the highest dose activity change, positive = activation, usual class: activators. 330,000 compounds, 1.3% hits; note: % of control where 0% means no effect; nearly all actives have a fitted effect of over 60% in size
#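 DMSO vehicle served as control against compound-treated ELG1-luciferase HEK293T cells; exposure lasted 16 hr at 37 °C and 5% CO2, followed by ONE-Glo luminescence detection after 30 min.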
# Rab9 promoter act = activates the Rab9 promoter. Huh7 Rab9 promoter-luciferase reporter, luminescence, 24 h. Potency, µM (highest dose often 9.22 µM), for inactives: at the highest dose activation, negative = inhibition, actives largely listed as activators. 320,000 compounds, 2.8% hits. AID 485297; note: % of control where 0% means no effect; nearly all actives have a fitted effect of over 60% in size
#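 Huh7 cells stably carrying a Rab9 promoter-luciferase reporter, 1500 cells per well in OP-MEM I with 10% FBS, treated with compound 24 hours at 37C. Luciferase activity read by luminescence after 10 minutes with Amplite reagent.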
# SMN2 splice up = enhancers of SMN2 splice variant expression; Potency, µM (doses to about 46.1 µM), for inactives: at the top dose activity change, positive = activation, hits mostly activators; AID 1458; 210,000 compounds, 2.8% hits; HEK293 SMN2-luciferase splicing reporter, luminescence, 30-36 h; note: % of control where 0% means no effect; nearly all actives have a fitted effect of over 55% in size
#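 qHTS luciferase splicing reporter: luminescence rises when SMN2 exon 7 is included in transfected HEK293 cells. Compound exposure lasted 30-36 h at 37C, with 4.5 mM final sodium butyrate as control, followed by a ONE-Glo read.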
# NPC1 promoter act = NPC1 promoter activation; Potency, µM (top dose mostly 9.22 µM), for inactives: top-dose activation, most hits filed as activators; 320,000 compounds, 2.4% hits; Huh7 NPC1 promoter luciferase reporter, 24 h; note: % of control where 0% means no effect; nearly all actives have a fitted effect of over 60% in size
#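 Stably transfected Huh7 (NPC1 promoter→luciferase), 1500 cells/well in Opti-MEM + 10% FBS, 2 h settle, then compound 24 h at 37 °C. Luminescence after 10 min with Amplite reagent.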
# Luc counter = blocks Kinase-Glo luciferase, a counter-screen artifact; 200,000 compounds, 0.28% hits; Potency, µM (titrated, usually from 38.3 µM), inactives show at the highest dose activity change, negative = inhibition, usual class: inhibitors; Kinase-Glo luciferase, ATP luminescence, 8 min; note: % is set by controls: 0 for no effect and ±100 for the full control effect; nearly all actives have a fitted effect of over 60% in size
#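 Inhibition of Kinase-Glo luciferase light generation was assessed at 10 uM ATP in pH 7.2 imidazole buffer, with luminescence measured after eight minutes at ambient temperature.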
# Active calls of the source: *; u = inconclusive; x = not tested or not shown; [ ] = remark or other dose. Calls come from the whole dose curve; as a rule, active = well fitted curve in the direction sought with a large enough effect; inconclusive = small, poorly fitted or top-dose-only effect, or another doubt; inactive = no such curve, though single readings can be large; an effect the other way counts as inactive or inconclusive. Potency is the fitted concentration of half-maximal effect.
SMILES,FLuc counter,ELG1 genotoxic,Rab9 promoter act,SMN2 splice up,NPC1 promoter act,Luc counter
CCOC(=O)N/N=C/c1cn(CCCOc2ccccc2)c2ccccc12,0%,-3%,u,-49%,u,0%
Cc1cc(NC(=O)c2cccs2)ncc1NC(=O)C(C)(C)C,11µM*,4.1µM*,1.4µM*,x,0.89µM*,x
CCOc1ccc(/C=C/c2nc(C#N)c(NC3CCCCC3)o2)cc1,1%,x,x,23%,x,x
CCCC12CN3CC(CCC)(CN(C1)C3c1c(C)[nH]c(=O)[nH]c1=O)C2=O (stereo unspecified),0%,x,x,-5%,x,x
CN(C)c1ccc(N=Nc2ccc(S(N)(=O)=O)cc2)cc1,2.7µM*,21µM*,2.8µM*,x,1µM*,x
COc1cc(C(=O)Nc2cc(C)ccn2)ccc1OCC(=O)N1CCOCC1,u,u,10%,x,1%,x
O=C(O)c1cc(N/N=C/C=C/c2ccccc2[N+](=O)[O-])ccc1Cl,19µM*,u,3.5µM*,x,1.4µM*,x
Cc1ccn2c(C(=O)CSc3ccccc3)c(C)nc2c1,u,7%,15%,25µM*,16%,0%
COc1ccc(-c2cc(C)no2)cc1S(=O)(=O)NC1CCC(C)CC1 (stereo unspecified),6%,x,x,x,x,x
COc1ccc(OCC(=O)Nc2ccc(C(=O)Nc3ccccc3C(=O)O)cc2)cc1,u,4%,18%,x,21%,x
Cc1ccc(NC(=S)C2=C(O)c3ccccc3N(C)S2(=O)=O)cc1,19µM*,-6%,5%,-10%,0%,4%
COc1cccc(-c2nc(-c3ccc(NC(=O)c4ccncc4)cc3)no2)c1,-9%,1%,28%,-67%,3%,0%
CCCOc1ccc(/C=N/Nc2ccccc2[N+](=O)[O-])c(O)c1,0.11µM*,u,u,-95%,u,8.9µM*
NS(=O)(=O)c1ccc(NC(=O)CSc2nnc(-c3ccc(O)cc3)o2)cc1,u,5%,7%,x,-3%,x
CCCSCCCNC(=O)CN1C(=O)CCn2nc(-c3cn(C)c4ccccc34)cc21,4%,x,x,x,x,x
Cc1ccc(/C=C/C(=O)Nc2ccc(S(=O)(=O)Nc3onc(C)c3C)cc2)cc1,15µM*,5%,1%,x,1%,x
COc1cc(/C=C(\C#N)C(=O)NCC2CCCO2)ccc1OCCC(C)C (stereo unspecified),u,-3%,-5%,x,0%,x
N#Cc1ccccc1COC(=O)c1ccc2c(c1)OCO2,u,15%,u,x,u,x
O=C(NCCNC(=O)c1cc(Cl)ccc1Cl)c1ccccn1,-1%,2%,4%,x,2%,x
CN(C(=O)CSc1nnc(NC2CCCCC2)s1)C1CCS(=O)(=O)C1 (stereo unspecified),2%,3%,3%,23%,0%,0%
COc1cc(SC)ccc1C(=O)Nc1ccc2c(c1)OCO2,1.3µM*,2.6µM*,1.6µM*,11µM*,0.89µM*,-3%
COc1c(C)cc(Br)cc1C(=O)Nc1ccc(N2CCN(S(C)(=O)=O)CC2)cc1,2%,6%,-1%[1.84 µM],0%,-5%,-2%
COc1ccccc1-n1cnc2cc(NCc3ccccn3)ccc21,15µM*,10%,16%,11%,-3%,1%
COc1cccc(-c2nc(CCl)cs2)c1OC,17µM*,11%,4%,-11%,0%,6%
Cc1ccc(C(=O)O/N=C(\N)c2nonc2N)cc1,0.48µM*,u,11%,18%,3%,11µM*
SMILES,FLuc counter,ELG1 genotoxic,Rab9 promoter act,SMN2 splice up,NPC1 promoter act,Luc counter
Brc1cccc(-c2cnco2)c1,-1%,3%,-4%,x,-6%,2%
COc1ccccc1CCNS(=O)(=O)c1ccc(N2CCCCS2(=O)=O)cc1,6%,x,x,x,x,x
Cc1ccc2c(=O)cc(C(=O)Nc3nc4ccc(Cl)cc4s3)oc2c1,u,x,x,6%,x,x
CCOc1ccc(NC(=O)C2CCN(S(=O)(=O)c3c(C)noc3/C=C/c3cccs3)CC2)cc1,-4%,x,x,-5%,x,x
CC(=O)N(c1nnc(-c2cccc(C)c2)s1)C1CCCC1,24µM*,23%,u,x,u,x
Cc1cccc(NC(=O)c2ccc(Cn3nc(N4CCN(c5ccccc5)CC4)ccc3=O)o2)c1C,-9%,x,x,x,x,x
O=C(CSc1ccc2c(c1)OCCO2)Nc1ccc2c(c1)OCO2,u,0%,0%,-7%,-1%,19%
O=C(Nc1nc2ccc(S(=O)(=O)N3CCCC3)cc2s1)c1ccccn1,u,-7%,u,-22%,26%,2%
COc1cccc(C(=O)COc2ccc(NC(=O)c3cccs3)cc2)c1,8.5µM*,-19%,-1%,x,4%,x
Cc1ccc(-c2nc3ccccc3[nH]2)s1,3µM*,u,0.63µM*,7.1µM*,1.6µM*,13µM*
Cc1cc(C)c2c(=O)c3c(oc2c1)C(=O)N(CCCOC(C)C)C3c1ccccc1F (stereo unspecified),-9%,x,x,0%,x,x
COc1ccc(/C=N/NC(=O)CNC(=O)c2cccs2)cc1,15µM*,14%,18%,11%,-5%,1%
OC1(C(F)(F)F)CC(c2ccc3ccccc3c2)=NO1 (stereo unspecified),19µM*,u,-2%,x,3%,x
Cc1sc2ncn(CC(=O)N3CCOCC3)c(=O)c2c1-c1ccccc1,-2%,5%,-3%,2%,-6%,1%
CCn1c(/C=C/c2ccccc2)nc2ccccc21,0.6µM*,u,1.3µM*,7.1µM*,2µM*,10µM*
CCS(=O)(=O)N1Cc2ccccc2CC1C(=O)Nc1nc(C)cs1 (stereo unspecified),19µM*,u,u,1%,26%,3%
Cc1nn(C)c(Cl)c1/C=N/OC(=O)c1ccccc1,12µM*,1%,-2%,0%,-3%,-2%
COc1ccc(-c2nsc3c(N4CCCCC4)ncnc23)cc1,0.085µM*,u,u,-73%,u,-30%
O=[N+]([O-])c1ccc(O)c(/C=N/Nc2nc3ccccc3[nH]2)c1,u,18µM*,-38%,-100%,-35%,5%
O=C(CCN1C(=O)/C(=C/c2ccc3c(c2)OCO3)SC1=S)Nc1cccc(C(=O)O)c1,21µM*,2%,0%,x,10%,x
CCCn1c(SCC(=O)Nc2nnc(CC)s2)nnc1-c1ccncc1,5%,0%,1%,x,-4%,1%
CC(C)(C)c1ccc(/C=C/C(=O)NC2=NCCS2)cc1,0.76µM*,u,0.4µM*,u,0.5µM*,-4%
COc1ccc(-c2coc3cc(O)ccc3c2=O)cc1OC,19µM*,u,u,28%,u,7%
COc1ccc(NC(=O)c2ccc(NC(=O)c3ccco3)cc2)c(OC)c1,-3%,-5%,13%,x,-2%,x
Cc1cc(C(=O)N2CCN(S(C)(=O)=O)CC2)sc1-c1ccccc1,6%,6%,-4%,-14%,-3%,-8%
